How the values were obtained:
[1] = target: High affinity nerve growth factor receptor (Homo sapiens) (UniProt P04629); settings: at 1 µM;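 also: each value is the mean percent inhibition of TRKA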
[2] = target: BDNF/NT-3 growth factors receptor (Homo sapiens) (UniProt Q16620); settings: at 0.1 µM
[3] = target: BDNF/NT-3 growth factors receptor (Homo sapiens) (UniProt Q16620); settings: at 1 µM
[4] = target: NT-3 growth factor receptor (Homo sapiens) (UniProt Q16288); settings: at 0.1 µM
[5] = target: NT-3 growth factor receptor (Homo sapiens) (UniProt Q16288); settings: at 1 µM
[6] = target: T1, Tyrosine-protein kinase TXK (Homo sapiens) (UniProt P42681); settings: at 0.1 µM
T1 sequence (whole entry): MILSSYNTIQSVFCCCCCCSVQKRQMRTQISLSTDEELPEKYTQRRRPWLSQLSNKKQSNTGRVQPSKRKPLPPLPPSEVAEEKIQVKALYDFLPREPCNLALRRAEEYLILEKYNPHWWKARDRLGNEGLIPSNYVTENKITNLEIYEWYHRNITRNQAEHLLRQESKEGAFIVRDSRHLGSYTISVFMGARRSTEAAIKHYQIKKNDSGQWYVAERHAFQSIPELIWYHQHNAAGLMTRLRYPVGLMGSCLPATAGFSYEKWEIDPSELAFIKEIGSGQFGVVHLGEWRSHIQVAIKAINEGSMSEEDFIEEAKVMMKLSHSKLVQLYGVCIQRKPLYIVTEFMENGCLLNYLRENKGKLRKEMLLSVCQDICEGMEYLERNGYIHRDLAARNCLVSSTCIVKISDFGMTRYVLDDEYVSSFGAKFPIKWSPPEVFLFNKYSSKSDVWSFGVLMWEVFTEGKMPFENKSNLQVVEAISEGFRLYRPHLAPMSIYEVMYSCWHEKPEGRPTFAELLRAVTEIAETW

[7] = target: T1, Tyrosine-protein kinase TXK (Homo sapiens); settings: at 1 µM
[8] = target: Non-receptor tyrosine-protein kinase TYK2 (Homo sapiens) (UniProt P29597); settings: at 0.1 µM;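 also: each value is a mean of the inhibition readings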
[9] = target: T2, Dual specificity protein kinase TTK (Homo sapiens) (UniProt P33981); settings: at 1 µM;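 also: reported figures are mean TTK inhibition at 1 µM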
T2 sequence (whole entry): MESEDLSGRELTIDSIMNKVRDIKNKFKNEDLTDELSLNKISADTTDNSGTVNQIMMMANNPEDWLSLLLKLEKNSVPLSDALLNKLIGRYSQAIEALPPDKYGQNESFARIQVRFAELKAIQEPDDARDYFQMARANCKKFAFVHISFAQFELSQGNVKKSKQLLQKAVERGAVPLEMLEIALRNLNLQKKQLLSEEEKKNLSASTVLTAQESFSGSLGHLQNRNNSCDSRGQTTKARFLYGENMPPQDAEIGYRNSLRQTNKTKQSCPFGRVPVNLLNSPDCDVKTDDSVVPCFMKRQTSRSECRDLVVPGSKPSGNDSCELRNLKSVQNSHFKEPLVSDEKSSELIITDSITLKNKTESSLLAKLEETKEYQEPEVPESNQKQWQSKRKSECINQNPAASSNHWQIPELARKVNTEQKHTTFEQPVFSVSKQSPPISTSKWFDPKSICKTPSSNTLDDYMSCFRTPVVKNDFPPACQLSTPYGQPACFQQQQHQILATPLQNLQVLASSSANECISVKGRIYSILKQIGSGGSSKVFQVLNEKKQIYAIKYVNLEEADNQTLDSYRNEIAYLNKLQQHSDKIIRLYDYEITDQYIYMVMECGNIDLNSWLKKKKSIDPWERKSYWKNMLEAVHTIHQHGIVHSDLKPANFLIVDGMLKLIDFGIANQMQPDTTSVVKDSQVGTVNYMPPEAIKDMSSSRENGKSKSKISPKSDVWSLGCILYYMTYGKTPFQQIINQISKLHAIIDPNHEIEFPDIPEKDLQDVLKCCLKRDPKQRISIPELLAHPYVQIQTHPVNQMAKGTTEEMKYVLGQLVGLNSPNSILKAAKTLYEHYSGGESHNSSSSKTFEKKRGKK

[10] = target: T3, Aurora kinase A (Homo sapiens) (UniProt O14965); settings: at 0.1 µM
T3 sequence (whole entry): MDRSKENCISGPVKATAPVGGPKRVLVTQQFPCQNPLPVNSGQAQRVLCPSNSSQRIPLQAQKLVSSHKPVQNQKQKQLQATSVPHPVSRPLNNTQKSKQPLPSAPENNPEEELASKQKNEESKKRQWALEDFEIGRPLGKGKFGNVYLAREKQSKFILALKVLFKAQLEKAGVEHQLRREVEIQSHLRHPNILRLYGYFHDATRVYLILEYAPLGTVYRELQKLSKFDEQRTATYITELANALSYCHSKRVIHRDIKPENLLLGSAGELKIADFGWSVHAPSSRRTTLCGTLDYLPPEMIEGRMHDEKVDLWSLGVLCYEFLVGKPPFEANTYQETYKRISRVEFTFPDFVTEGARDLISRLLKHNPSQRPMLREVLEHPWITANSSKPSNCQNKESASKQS

[11] = target: T3, Aurora kinase A (Homo sapiens); settings: at 1 µM
[12] = target: Aurora kinase B (Homo sapiens) (UniProt Q96GD4); settings: at 0.1 µM
[13] = target: Aurora kinase B (Homo sapiens) (UniProt Q96GD4); settings: at 1 µM
[14] = target: T4, Aurora kinase C (Homo sapiens) (UniProt Q9UQB9); settings: at 0.1 µM
T4 sequence (whole entry): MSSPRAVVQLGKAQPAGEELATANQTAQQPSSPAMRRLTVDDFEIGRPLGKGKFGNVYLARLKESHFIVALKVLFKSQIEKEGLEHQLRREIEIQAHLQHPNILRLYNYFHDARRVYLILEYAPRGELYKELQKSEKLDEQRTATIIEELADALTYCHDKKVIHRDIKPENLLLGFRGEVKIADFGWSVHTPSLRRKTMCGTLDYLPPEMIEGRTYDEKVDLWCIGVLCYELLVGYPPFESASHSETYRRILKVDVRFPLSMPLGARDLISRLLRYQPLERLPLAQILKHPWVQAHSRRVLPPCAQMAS

[15] = target: T4, Aurora kinase C (Homo sapiens); settings: at 1 µM
[16] = target: Serine/threonine-protein kinase 10 (Homo sapiens) (UniProt O94804); settings: at 0.1 µM
[17] = target: Serine/threonine-protein kinase 10 (Homo sapiens) (UniProt O94804); settings: at 1 µM
[18] = target: T5, Mitogen-activated protein kinase kinase kinase kinase 2 (Homo sapiens) (UniProt Q12851); settings: at 0.1 µM
T5 sequence (whole entry): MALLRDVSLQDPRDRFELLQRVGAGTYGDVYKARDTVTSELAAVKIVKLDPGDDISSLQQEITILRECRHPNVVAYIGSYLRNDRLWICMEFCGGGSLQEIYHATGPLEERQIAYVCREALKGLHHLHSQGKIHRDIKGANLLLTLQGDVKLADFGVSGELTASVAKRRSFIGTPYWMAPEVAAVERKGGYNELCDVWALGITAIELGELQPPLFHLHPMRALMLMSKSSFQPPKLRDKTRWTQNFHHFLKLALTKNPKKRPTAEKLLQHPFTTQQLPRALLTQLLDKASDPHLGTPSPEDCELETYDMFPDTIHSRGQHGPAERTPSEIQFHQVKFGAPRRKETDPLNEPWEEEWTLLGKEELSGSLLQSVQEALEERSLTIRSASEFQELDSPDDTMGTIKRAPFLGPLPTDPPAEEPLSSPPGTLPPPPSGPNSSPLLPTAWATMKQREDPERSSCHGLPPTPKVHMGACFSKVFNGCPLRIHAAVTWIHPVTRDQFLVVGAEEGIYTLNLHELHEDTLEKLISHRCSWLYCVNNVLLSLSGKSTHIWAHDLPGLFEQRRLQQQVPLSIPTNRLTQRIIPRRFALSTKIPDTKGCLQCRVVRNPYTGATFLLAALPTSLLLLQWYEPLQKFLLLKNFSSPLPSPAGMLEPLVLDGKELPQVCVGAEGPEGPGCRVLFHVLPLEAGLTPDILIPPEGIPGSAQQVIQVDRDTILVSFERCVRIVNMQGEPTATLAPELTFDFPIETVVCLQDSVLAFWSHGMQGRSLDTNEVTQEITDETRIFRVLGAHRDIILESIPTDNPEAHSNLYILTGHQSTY

[19] = target: T5, Mitogen-activated protein kinase kinase kinase kinase 2 (Homo sapiens); settings: at 1 µM
[20] = target: Mitogen-activated protein kinase kinase kinase kinase 4 (Homo sapiens) (UniProt O95819); settings: at 0.1 µM
Chain of Mitogen-activated protein kinase kinase kinase kinase 4 (Homo sapiens) (O95819 2-1239 limits assumed): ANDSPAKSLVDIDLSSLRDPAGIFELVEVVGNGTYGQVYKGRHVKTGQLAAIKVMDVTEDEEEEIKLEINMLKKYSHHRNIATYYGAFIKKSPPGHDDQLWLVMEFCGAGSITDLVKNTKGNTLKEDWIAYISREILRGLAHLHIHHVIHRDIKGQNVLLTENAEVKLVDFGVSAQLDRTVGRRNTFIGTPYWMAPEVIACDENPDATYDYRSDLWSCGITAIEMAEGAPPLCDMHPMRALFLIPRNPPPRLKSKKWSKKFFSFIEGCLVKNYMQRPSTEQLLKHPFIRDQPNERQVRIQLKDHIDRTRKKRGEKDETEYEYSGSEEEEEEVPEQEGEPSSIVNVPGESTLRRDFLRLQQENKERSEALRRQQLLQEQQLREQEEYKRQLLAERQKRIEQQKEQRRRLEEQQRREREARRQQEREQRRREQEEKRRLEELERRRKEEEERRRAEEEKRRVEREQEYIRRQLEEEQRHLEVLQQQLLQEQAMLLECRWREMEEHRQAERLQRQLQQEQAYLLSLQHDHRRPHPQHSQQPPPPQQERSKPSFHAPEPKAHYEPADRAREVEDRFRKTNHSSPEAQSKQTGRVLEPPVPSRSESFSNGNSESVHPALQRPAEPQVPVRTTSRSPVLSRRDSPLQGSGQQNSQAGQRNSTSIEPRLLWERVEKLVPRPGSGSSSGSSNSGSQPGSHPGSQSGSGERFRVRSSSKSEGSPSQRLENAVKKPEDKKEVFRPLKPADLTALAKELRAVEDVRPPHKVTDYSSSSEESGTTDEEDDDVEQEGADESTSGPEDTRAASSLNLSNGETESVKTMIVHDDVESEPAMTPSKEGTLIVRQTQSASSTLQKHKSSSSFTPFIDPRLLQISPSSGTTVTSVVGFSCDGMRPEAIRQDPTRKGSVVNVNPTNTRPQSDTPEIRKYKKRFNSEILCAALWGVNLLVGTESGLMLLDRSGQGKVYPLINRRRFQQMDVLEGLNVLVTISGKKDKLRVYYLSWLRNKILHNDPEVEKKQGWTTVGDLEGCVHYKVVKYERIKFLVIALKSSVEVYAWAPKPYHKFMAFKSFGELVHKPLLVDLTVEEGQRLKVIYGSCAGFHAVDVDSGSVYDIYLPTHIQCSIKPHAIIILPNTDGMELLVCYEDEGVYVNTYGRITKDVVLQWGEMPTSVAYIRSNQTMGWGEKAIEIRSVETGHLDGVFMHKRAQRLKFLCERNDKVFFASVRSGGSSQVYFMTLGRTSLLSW

Chain of Aurora kinase B (Homo sapiens) (Q96GD4 whole entry): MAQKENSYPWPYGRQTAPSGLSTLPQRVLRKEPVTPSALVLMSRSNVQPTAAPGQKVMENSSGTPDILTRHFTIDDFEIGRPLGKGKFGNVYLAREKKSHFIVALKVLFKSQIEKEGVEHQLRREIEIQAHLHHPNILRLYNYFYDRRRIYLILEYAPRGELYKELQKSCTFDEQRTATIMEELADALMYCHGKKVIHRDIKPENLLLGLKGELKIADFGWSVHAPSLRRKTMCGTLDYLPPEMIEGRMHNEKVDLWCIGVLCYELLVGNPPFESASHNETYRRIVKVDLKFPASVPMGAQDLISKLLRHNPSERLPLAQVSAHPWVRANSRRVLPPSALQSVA
Chain of Non-receptor tyrosine-protein kinase TYK2 (Homo sapiens) (P29597 whole entry): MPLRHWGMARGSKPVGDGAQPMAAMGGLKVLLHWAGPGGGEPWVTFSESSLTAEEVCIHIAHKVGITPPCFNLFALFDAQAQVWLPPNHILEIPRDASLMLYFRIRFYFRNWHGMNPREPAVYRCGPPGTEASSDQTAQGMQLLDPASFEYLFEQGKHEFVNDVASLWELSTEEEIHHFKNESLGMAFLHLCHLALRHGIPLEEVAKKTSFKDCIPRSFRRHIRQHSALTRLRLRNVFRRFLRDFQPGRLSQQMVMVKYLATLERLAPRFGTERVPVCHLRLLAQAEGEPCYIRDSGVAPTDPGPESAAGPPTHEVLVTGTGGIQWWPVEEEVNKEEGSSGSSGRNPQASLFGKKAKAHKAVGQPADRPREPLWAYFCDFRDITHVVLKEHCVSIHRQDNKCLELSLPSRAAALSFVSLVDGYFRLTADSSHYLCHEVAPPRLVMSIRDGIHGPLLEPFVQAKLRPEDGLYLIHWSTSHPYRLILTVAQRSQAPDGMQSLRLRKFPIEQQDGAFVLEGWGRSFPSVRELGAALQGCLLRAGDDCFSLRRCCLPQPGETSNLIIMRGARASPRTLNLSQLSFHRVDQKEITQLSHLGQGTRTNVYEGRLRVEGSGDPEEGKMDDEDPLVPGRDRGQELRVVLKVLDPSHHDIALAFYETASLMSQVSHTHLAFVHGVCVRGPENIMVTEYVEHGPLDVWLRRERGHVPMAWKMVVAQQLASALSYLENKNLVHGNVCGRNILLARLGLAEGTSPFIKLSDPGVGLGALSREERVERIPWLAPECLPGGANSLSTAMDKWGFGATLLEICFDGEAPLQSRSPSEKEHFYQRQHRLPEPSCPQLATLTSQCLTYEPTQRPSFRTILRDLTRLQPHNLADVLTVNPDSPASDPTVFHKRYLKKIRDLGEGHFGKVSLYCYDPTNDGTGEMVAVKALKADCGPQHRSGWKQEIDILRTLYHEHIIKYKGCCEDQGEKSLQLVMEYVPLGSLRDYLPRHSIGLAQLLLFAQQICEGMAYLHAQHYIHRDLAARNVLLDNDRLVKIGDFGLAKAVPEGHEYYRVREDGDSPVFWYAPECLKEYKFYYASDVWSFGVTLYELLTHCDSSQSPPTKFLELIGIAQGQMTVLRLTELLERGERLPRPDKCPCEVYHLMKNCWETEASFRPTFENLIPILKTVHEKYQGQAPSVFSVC
Chain of High affinity nerve growth factor receptor (Homo sapiens) (P04629 33-796 limits assumed): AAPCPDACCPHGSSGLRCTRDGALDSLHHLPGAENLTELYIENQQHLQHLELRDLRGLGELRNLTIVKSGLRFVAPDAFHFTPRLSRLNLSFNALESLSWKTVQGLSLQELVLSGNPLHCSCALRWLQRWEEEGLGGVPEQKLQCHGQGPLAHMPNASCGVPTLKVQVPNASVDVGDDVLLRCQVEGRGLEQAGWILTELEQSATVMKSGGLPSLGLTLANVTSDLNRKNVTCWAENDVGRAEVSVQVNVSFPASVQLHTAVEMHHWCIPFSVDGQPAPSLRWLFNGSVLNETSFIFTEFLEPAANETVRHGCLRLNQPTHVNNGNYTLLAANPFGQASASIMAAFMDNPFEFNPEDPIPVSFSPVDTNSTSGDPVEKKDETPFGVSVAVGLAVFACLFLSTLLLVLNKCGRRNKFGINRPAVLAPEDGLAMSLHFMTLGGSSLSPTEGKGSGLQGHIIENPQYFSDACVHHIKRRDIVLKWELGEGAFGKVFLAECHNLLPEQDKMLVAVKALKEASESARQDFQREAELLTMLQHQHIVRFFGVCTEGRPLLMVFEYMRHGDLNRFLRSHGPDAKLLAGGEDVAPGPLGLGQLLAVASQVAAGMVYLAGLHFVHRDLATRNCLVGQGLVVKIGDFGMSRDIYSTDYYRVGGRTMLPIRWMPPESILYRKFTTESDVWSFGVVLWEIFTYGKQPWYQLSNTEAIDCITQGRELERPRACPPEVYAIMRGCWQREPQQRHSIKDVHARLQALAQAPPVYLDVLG
Chain of NT-3 growth factor receptor (Homo sapiens) (Q16288 32-839 limits assumed): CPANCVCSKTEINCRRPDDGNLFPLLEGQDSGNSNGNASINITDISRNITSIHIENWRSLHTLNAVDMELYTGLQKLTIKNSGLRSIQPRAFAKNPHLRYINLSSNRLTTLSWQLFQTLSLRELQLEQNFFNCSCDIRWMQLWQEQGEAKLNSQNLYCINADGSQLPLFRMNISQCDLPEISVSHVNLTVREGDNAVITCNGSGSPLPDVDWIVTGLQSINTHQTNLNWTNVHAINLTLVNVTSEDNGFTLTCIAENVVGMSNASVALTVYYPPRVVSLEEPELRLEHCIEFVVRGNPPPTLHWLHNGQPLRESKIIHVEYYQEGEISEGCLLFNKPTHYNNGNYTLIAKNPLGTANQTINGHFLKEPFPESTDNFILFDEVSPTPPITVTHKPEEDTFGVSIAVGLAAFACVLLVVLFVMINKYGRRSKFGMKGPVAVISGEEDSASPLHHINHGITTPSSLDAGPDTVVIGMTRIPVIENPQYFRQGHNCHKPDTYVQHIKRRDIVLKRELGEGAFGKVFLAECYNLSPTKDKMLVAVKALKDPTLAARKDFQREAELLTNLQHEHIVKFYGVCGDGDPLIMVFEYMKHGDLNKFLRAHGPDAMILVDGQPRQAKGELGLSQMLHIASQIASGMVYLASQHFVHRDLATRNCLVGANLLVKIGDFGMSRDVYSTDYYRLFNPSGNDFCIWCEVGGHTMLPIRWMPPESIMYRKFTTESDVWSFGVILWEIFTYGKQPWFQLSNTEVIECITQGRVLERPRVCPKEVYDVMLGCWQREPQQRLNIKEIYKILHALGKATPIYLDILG

Row | Structure (SMILES) | inhibition [1] | inhibition [2] | inhibition [3] | inhibition [4] | inhibition [5] | inhibition [6] | inhibition [7] | inhibition [8] | inhibition [9] | inhibition [10] | inhibition [11] | inhibition [12] | inhibition [13] | inhibition [14] | inhibition [15] | inhibition [16] | inhibition [17] | inhibition [18] | inhibition [19] | inhibition [20]
1 | Fc1ccc(-c2nn3ccccc3c2-c2ccncc2)cc1 | 0.45% | 0.38% | 0.3% | -0.15% | -0.76% | 2.39% | 7.59% | 0.8% | 2.44% | 1.94% | 8.81% | -1.03% | 4.77% | 0.61% | 2.01% | 2.07% | 1.79% | 2.33% | 7.42% | 5.52%
2 | Nc1nc(-c2cccc(Cl)c2)c(-c2ccc3ncccc3n2)s1 | -0.34% | 2.86% | 7.16% | 2.95% | 5.02% | 4.04% | 4.05% | -3.11% | -0.66% | 2.19% | 4.83% | 3.18% | 5.58% | 1.1% | -2.15% | 8.2% | 14.4% | 1.48% | 3.7% | 12.6%
3 | Clc1ccc(-c2nn3ncccc3c2-c2ccnc(Nc3ccccc3)n2)cc1 | 6% | 2.34% | 3.72% | 1.69% | 2.21% | 3.54% | 14.9% | 0.28% | 4.5% | 0.9% | 25.5% | 3.6% | 20.2% | 1.35% | 36.1% | 4.2% | 40.8% | 1.09% | 5.08% | 5.07%
4 | CC(=O)Nc1cccc(C#Cc2cncnc2Nc2ccc(OCc3cccc(F)c3)c(Cl)c2)c1 | -0.49% | 0.63% | 0.88% | -1.1% | 1.69% | 5.05% | 8.59% | 1.05% | 7.9% | 2.48% | 8.44% | 1.68% | 5.28% | 2.09% | 15.3% | 2.85% | 4.01% | 0.88% | 1.54% | 2.7%
5 | CCc1nn2ncccc2c1-c1ccnc(NC2CC2)n1 | 2.38% | -0.25% | 2.68% | 1.72% | 1.87% | 3.61% | 3.63% | -2% | 6.05% | 3.98% | 14.8% | 2.59% | 17.4% | 3.06% | 24.8% | 3.95% | 8.22% | 0.96% | 3.67% | 0.62%
6 | COc1cc(N2CCN(C(C)C)CC2)ccc1Nc1nc(Nc2ccc(F)cc2C(N)=O)c2cc[nH]c2n1 | 4.26% | -0.6% | 3.09% | -0.87% | -0.43% | 8.7% | 5.7% | -1.63% | 85.6% | 2.91% | 4.58% | 2.99% | 2.23% | 0.8% | 2.67% | 3.31% | 11.8% | 4.5% | 31.1% | 18.1%
7 | Fc1ccc(-c2nn3ncccc3c2-c2ccnc(Nc3ccc4c(c3)OCCO4)n2)cc1 | 16.7% | 4.94% | 12.8% | 3.72% | 8.83% | 10.8% | 38% | -8.76% | 19.2% | 2.98% | 33.7% | 4.26% | 12.2% | 1.04% | 22.9% | 10.8% | 41.8% | 1.14% | 12.1% | 20.1%
8 | COc1ccc(CNC(=O)c2ccc(-c3cc(-c4nnc(C)o4)ccc3C)cc2)cc1 | -1.3% | 1.54% | 4.36% | 2.79% | 5.45% | 3.95% | 3.7% | 0.15% | 6.7% | -0.94% | 4.73% | 5.79% | 6.54% | 2.85% | -5.63% | 13.2% | 20.7% | 4% | 6.93% | 3.14%
9 | COC(=O)c1sc(-n2cnc3cc(OC)c(OC)cc32)cc1OCc1ccccc1C(F)(F)F | 3.03% | 5.22% | 14.9% | 3.71% | 16.9% | 2.16% | 7.15% | -1.4% | 17.2% | 4.18% | 32.2% | 13.9% | 54.5% | 5.23% | 54.9% | 6.81% | 21.6% | -0.16% | 3.42% | 6.34%
10 | CCn1c(-c2nonc2N)nc2c(C#CC(C)(C)O)ncc(OC3CCNCC3)c21 | 3.24% | 1.42% | 1.02% | 2.31% | -0.14% | 6.03% | 3.86% | 0.42% | 7.59% | 4.24% | 0.96% | 2.65% | 1.85% | 1.48% | 3.1% | 3.27% | 11.2% | 2.3% | 3.12% | 2.72%
11 | Cc1cccc2c1NC(=O)/C2=N\Nc1ccc(S(N)(=O)=O)cc1 | 1.49% | 2.26% | 1.7% | 0.44% | 6.52% | 4.98% | 6.66% | -2.96% | 9.17% | 3.73% | 8.68% | 3.31% | 7.09% | 2.56% | 12.1% | 3.27% | 4.33% | 0.93% | 0.8% | 10.1%
12 | CNC(=O)c1cc(-c2ccc(F)cc2)cc(-c2ccc(S(=O)(=O)N3CCCC3)cc2)c1N | 2.94% | 2.22% | 2.48% | 2.53% | 2.33% | 2.21% | 2.22% | -3.89% | 3.8% | 0.79% | 0.86% | 2.91% | 3.09% | -0.67% | 1.97% | 2.49% | 4.92% | 1% | 0.67% | 3.33%
